From article PMC7819943, “Rice protein-binding microarrays: a tool to detect cis-acting elements near promoter regions in rice”
The full ranking holds about 68,000 sequences; the median of “fluorescence intensity (a.u.)” is about 9,100, and the highest 2% start at about 16,000. This excerpt belongs to a sample that is enriched for the highest values.

These sequences were tested against OsWRKY34 (Oryza sativa, UniProt Q0JBA9 1-250) (assay: protein-binding microarray (RPBM); PBS, 2% BSA, 51.3 ng/ul salmon testes DNA, 50 uM zinc acetate, 200 nM TF, 25 C, 1 h; high values mean tight binding). Conditions: protein: recombinant; tags: N-terminal polyhistidine and DsRed monomer fusion (pET32a); label: CyDye5-dUTP incorporated in the synthesized complementary strand; 3' TTTTT single-stranded linker to array surface; dsDNA, one strand shown.
OsWRKY34, sequence (Q0JBA9 entry or part of it): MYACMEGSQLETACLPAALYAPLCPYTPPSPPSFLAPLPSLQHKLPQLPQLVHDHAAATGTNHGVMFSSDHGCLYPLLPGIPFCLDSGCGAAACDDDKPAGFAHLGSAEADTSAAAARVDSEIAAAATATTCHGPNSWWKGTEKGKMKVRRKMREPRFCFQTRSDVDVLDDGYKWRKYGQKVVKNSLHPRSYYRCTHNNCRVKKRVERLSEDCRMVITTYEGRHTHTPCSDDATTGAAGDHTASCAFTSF
How it was run: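 Using Ni–NTA, transcription factors fused N-terminally to polyhistidine and DsRed were purified after expression in E. coli BL21-CodonPlus. These were incubated at 200 nM with a blocked, double-stranded custom Agilent array for 1 h at 25 °C in a buffer containing 50 µM zinc acetate, and the array was washed. The binding signal is per-feature fluorescence intensity (arbitrary units) on an Axon 4000B scanner.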
For “CACCTTCTTTTTCTCTCTCTCTCTCTCTCTCTTTCTCATCCGGAGTCACCTAGTGCAG”, the binding signal was 10300 fluorescence intensity (a.u.). With “TTCTTGGCCCGCTAACTCATGATGGTTTTATCCAGATCGTCGGAGTCACCTAGTGCAG” the binding signal was 9880 fluorescence intensity (a.u.). For “TCCTGTCGTATGTCTTCACCACCACACAAACAATGCTTCTCGGAGTCACCTAGTGCAG”, the binding signal was 9550 fluorescence intensity (a.u.). With “ACTAAGTGCGTGATTGTTTCAGATTTGTTTGGGTTGCGGTCGGAGTCACCTAGTGCAG” the binding signal was 9410 fluorescence intensity (a.u.). With “AGGCGGAGGAGGGGAGGCGGAAGGGGTTCGCGTCGGCGGCCGGAGTCACCTAGTGCAG” the binding signal was 12200 fluorescence intensity (a.u.). With “TATGTTCATTTCCTTATTTGCCTCTCGTCATGTCTCTTGACGGAGTCACCTAGTGCAG” the binding signal was 10200 fluorescence intensity (a.u.). In the case of “ATTCGTGCTCAGTTGTTTCTTTTCCAACTCCGGCGTCCTCCGGAGTCACCTAGTGCAG”, the binding signal is reported as 8150 fluorescence intensity (a.u.). With “ATTCGTTCTGGTTTTCTTCGGGGTTTATTGATTCACGCGACGGAGTCACCTAGTGCAG” the binding signal was 18200 fluorescence intensity (a.u.). In the case of “GATCGTTTCTATTCCTAATTCGTTTTCTTTATACTCCCTCCGGAGTCACCTAGTGCAG”, the binding signal is reported as 11100 fluorescence intensity (a.u.). For “TGGCATTTTTTTTTTTGGAATTGAGCACTTGTTAATGTCACGGAGTCACCTAGTGCAG”, the binding signal was 8110 fluorescence intensity (a.u.). For “CAACACATCTCTTGCATTTTTTTTTCTTTGCATTCTCATTCGGAGTCACCTAGTGCAG”, the binding signal was 8200 fluorescence intensity (a.u.). For “ACCCATCCATCGCCAGCCATGCACACCCTCGCTCTGACGACGGAGTCACCTAGTGCAG”, the binding signal was 8640 fluorescence intensity (a.u.). For “GGTTGGTTTCTTTGTTTTTCTCTTATATTTACACTATATTCGGAGTCACCTAGTGCAG”, the binding signal was 23800 fluorescence intensity (a.u.). In the case of “AGTATTGTTTTCTCGCTGTCTCTATCCAAATCTTTGAAAACGGAGTCACCTAGTGCAG”, the binding signal is reported as 17200 fluorescence intensity (a.u.). “TGACGCCGTTGACTTTTTATCTAATGTTTGACTATTCGTCCGGAGTCACCTAGTGCAG” was tested, and the binding signal was 43500 fluorescence intensity (a.u.). In the case of “GTCTCGGTCTTTTCGATCTCGGTCTTTTCGGTTCGGTCTTCGGAGTCACCTAGTGCAG”, the binding signal is reported as 9340 fluorescence intensity (a.u.). “GGCCTAATTATTGCCTTAATTTTTCTCTTTGGTTTTCTCACGGAGTCACCTAGTGCAG” was tested, and the binding signal was 9070 fluorescence intensity (a.u.). “ACTCTCTCCGTATTCGTATTTTAATGTATGACGCCGTTGACGGAGTCACCTAGTGCAG” was tested, and the binding signal was 8550 fluorescence intensity (a.u.). In the case of “CGGCGGCGGCGGCGGCGGCGGCGGAGGTGGTGTGGGTGGGCGGAGTCACCTAGTGCAG”, the binding signal is reported as 8220 fluorescence intensity (a.u.). For “TGGCTCCGCCACGTCCTCGTCGCCTGGAACTCGCTCGTCTCGGAGTCACCTAGTGCAG”, the binding signal was 8680 fluorescence intensity (a.u.). In the case of “ATCTGGGTTCTTTTTTTTTCTTTTTTTGCCGGGTTTTTTTCGGAGTCACCTAGTGCAG”, the binding signal is reported as 14800 fluorescence intensity (a.u.). In the case of “TAGATGACGTCGTTGACTTTTTCTCACATGTTTGACCATTCGGAGTCACCTAGTGCAG”, the binding signal is reported as 28800 fluorescence intensity (a.u.). With “TGGATGTCGCCGTCGGCGGGGTGGTGGGATTTGGAACTGGCGGAGTCACCTAGTGCAG” the binding signal was 12500 fluorescence intensity (a.u.). “GTACTCCTGGTCCGCATCCACCGTCCATCCGCGTACCGCACGGAGTCACCTAGTGCAG” was tested, and the binding signal was 11000 fluorescence intensity (a.u.). “GGTTATGGGCGGGTTGAGCAATGTTTTTCATGATTAGTCTCGGAGTCACCTAGTGCAG” was tested, and the binding signal was 18600 fluorescence intensity (a.u.). In the case of “GCTCCTCCTCCTCTTCCCGCCTCACCGCCGCACCACCTCTCGGAGTCACCTAGTGCAG”, the binding signal is reported as 8550 fluorescence intensity (a.u.). In the case of “GGGGATTGGTTTGGTGTGGGTGTTTTGTGTGGGGATTGATCGGAGTCACCTAGTGCAG”, the binding signal is reported as 28100 fluorescence intensity (a.u.). “ATGTTCAGTAGTTAAAGAGGATACTGGCCACATGCTTGACCGGAGTCACCTAGTGCAG” was tested, and the binding signal was 8790 fluorescence intensity (a.u.). “GCCATCCTCCGCGACGCACATCGTCCGTCCCACCACGATGCGGAGTCACCTAGTGCAG” was tested, and the binding signal was 10400 fluorescence intensity (a.u.). With “ATGTCGGCGGCGGGCGGCGGCGGCGGCGTGGGGAAGGTGGCGGAGTCACCTAGTGCAG” the binding signal was 9040 fluorescence intensity (a.u.). For “GTTTGGGATGTCGCGGGGATTTAGGGGCGGTGGGTGGTTTCGGAGTCACCTAGTGCAG”, the binding signal was 39300 fluorescence intensity (a.u.). In the case of “AATTCTCGTCTTCTCGGAGGTTTCTGAGGGGAGGGAGAGGCGGAGTCACCTAGTGCAG”, the binding signal is reported as 8480 fluorescence intensity (a.u.). In the case of “TTTTGTCTCTTTCTGCTGCTGGAGTAGTATTGTTCATTTACGGAGTCACCTAGTGCAG”, the binding signal is reported as 9050 fluorescence intensity (a.u.). In the case of “AACCCACCTCTTTCGTTTTCCGCGCGTACGCTTTTCAAACCGGAGTCACCTAGTGCAG”, the binding signal is reported as 8710 fluorescence intensity (a.u.). “ATGTCTGTATCTGTTATTGTTTCTATTGTGTCTGATCCAACGGAGTCACCTAGTGCAG” was tested, and the binding signal was 8980 fluorescence intensity (a.u.). For “TTTCCGTTCCTTTCTTTCCTTCTCGCGTTTGCGTGGTGGGCGGAGTCACCTAGTGCAG”, the binding signal was 10500 fluorescence intensity (a.u.). With “ATATTGGTGGGCGCGGATTTTAATAGGTGGGCGGTGGATTCGGAGTCACCTAGTGCAG” the binding signal was 8430 fluorescence intensity (a.u.). “TACTACTGTACTACTCTCAGTCTCTCGGCTTCTAGACTAGCGGAGTCACCTAGTGCAG” was tested, and the binding signal was 8600 fluorescence intensity (a.u.). For “CAAGCTGTTACTTTCTTGGTGGGCTTCTGTGTGCTTTATTCGGAGTCACCTAGTGCAG”, the binding signal was 9940 fluorescence intensity (a.u.). With “CCACGATCACATTCACCTCCCATCCCACGACGTTGCTCTCCGGAGTCACCTAGTGCAG” the binding signal was 8850 fluorescence intensity (a.u.). For “AATCCCCGCACGCGTCTTTACTTCGCCTTCGTCTTTCCTCCGGAGTCACCTAGTGCAG”, the binding signal was 9340 fluorescence intensity (a.u.). “CTGGGAGGGAGGGGAGGGAGCGCCGCCTTTGCCACTATCGCGGAGTCACCTAGTGCAG” was tested, and the binding signal was 16900 fluorescence intensity (a.u.).
